FBW7 act = FBW7 E3 ligase activators, primary screen, biochemical, AlphaScreen, human | hit rate 0.13% among 650,000 | AlphaScreen FBW7–phospho-cyclin E peptide binding, activator screen | normalized activity (activation), % at 26.1 µM | AID 1259310, 2017; in the data active = normalized activity above about 1.9%;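 also: purified mutant Fbw7 with reduced substrate affinity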
TEAD-YAP inh = TEAD-YAP interaction inhibition, primary screen, TEAD-YAP interaction inhibitor project, luminescence, HEK-TIYL cells. inhibition, % at 9.12 µM. hit rate 1.4% among 640,000. TEAD-Gal4/YAP UAS-luciferase luminescence; in the data active = inhibition above about 32%
MITF inh = MITF inhibitors, primary screen, biochemical, AlphaScreen, human | Microphthalmia-associated transcription factor (Homo sapiens), O75030 | AlphaScreen MITF homodimerization, bead proximity signal | inhibition, % at 2.6 µM | hit rate 0.91% among 650,000 | AID 1259374, 2018; in the data active = inhibition above about 50%
GPR151 activ = activators of human GPR151, primary screen, cell-based, PathHunter beta-arrestin, luminescence | G-protein coupled receptor 151 (Homo sapiens), Q8TDV0 | PathHunter beta-arrestin GPR151 cells | activation, % at 11.2 µM | hit rate 1% among 650,000; in the data active = activation above about 4.9%
Target sequence (Q8TDV0 whole entry, looked up): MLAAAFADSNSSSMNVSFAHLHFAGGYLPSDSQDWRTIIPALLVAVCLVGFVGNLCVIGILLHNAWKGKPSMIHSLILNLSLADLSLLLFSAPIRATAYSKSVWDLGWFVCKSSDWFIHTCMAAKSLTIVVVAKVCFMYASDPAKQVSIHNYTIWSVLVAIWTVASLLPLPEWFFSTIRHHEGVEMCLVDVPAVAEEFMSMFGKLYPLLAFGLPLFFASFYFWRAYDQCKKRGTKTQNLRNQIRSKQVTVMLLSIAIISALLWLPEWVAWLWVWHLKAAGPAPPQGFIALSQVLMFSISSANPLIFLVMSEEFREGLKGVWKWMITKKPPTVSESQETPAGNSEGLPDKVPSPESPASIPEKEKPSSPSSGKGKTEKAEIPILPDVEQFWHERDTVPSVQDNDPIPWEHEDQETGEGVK
Of the large screens only hits and unclear results are named; the others gave an inactive call. This is a sample that favours compounds with a hit; in the whole collection about 3.5% have one here.

CCc1ccc(C2C(C#N)=C(N)N(c3ccc(OC)cc3)C3=C2C(=O)CC(C)(C)C3)cc1 (stereo unspecified)	none
COc1ccc(Nc2nc3nonc3nc2N/N=C(\C)c2nonc2C)cc1	TEAD-YAP inh 52.3
O=C(Nc1ccccc1[N+](=O)[O-])c1ccc(C(=O)Nc2ccccc2[N+](=O)[O-])cc1	none
O=C(/C=C/c1ccccc1Cl)Nc1cccc(O)c1	TEAD-YAP inh 38
COc1ccc(-c2nc3ccccc3c(=O)n2NCc2ccc(O)cc2)cc1OC	TEAD-YAP inh 40
O=C(COc1ccccc1[N+](=O)[O-])NC1CCS(=O)(=O)C1 (stereo unspecified)	none
CN1CCN(c2ccc(-c3cncc(/C=C/c4ccccc4)n3)cn2)CC1	TEAD-YAP inh 41
O=C1OC(c2ccc(Cl)c([N+](=O)[O-])c2)=N/C1=C\c1ccccc1	none
O=c1/c(=C/c2ccc(O)c(Cl)c2)sc2nc3ccccc3n12	TEAD-YAP inh 53
CN(C)c1ccc(-c2ccc(OC3CCNCC3)cc2)cn1	TEAD-YAP inh 57
O=C1CCCN1CCCNc1nc(Nc2ccccc2)c2ncn(C3CCCCC3)c2n1	TEAD-YAP inh 64
Nc1c(C(=O)N2CCCCC2)nnn1-c1cccc(C(F)(F)F)c1	none
CN1CCN(c2ccnc3c(-c4ccccc4Oc4ccccc4)cnn23)CC1	none
COc1ccc(-c2nc3c(=O)n(C)c(=O)nc-3n(C)n2)cc1	TEAD-YAP inh 98.0
N[C@@H](Cc1ccc(Cl)cc1)c1nc2ccc(-c3cn[nH]c3)cc2c(=O)[nH]1	TEAD-YAP inh 86.2
Cn1c(=O)c2ccc(C(=O)NC3CCCC3)cc2n2c(SCc3ccccc3F)nnc12	none
CN1c2ccccc2N(C)C1c1cccc(O)c1	none
CC(C)N1CCN(Cc2ccc(OCc3ccccc3)cc2)CC1CCO (stereo unspecified)	none
O=C(O)C/C(=C\c1ccc(N2CCOCC2)cc1)c1nc2ccccc2s1	TEAD-YAP inh 75
CS(=O)(=O)Nc1cccc(-c2ccnc(Nc3ccc(CC(N)=O)cc3)n2)c1	TEAD-YAP inh 37
O=S(=O)(NCc1ccco1)c1ccc(Oc2ccc(S(=O)(=O)NCc3ccco3)cc2)cc1	TEAD-YAP inh 48
Cc1ccc(-n2cc(-c3ccc(C(=O)N4CCCC4)cn3)cn2)cc1	none
COC(=O)c1ccc(NC(=O)C(C)NS(=O)(=O)c2cc(Cl)ccc2Cl)cc1 (stereo unspecified)	none
O=c1c2ccccc2cnn1-c1nc2ccccc2[nH]1	TEAD-YAP inh 93.6
Cn1nccc1Nc1ccc(-n2cc(CC(=O)NC3CCN(Cc4ccccc4)CC3)c3ccccc32)nn1	none
COc1cccc(C=C2C(=O)NC(=O)NC2=O)c1OCc1ccccc1Cl	none
COC(=O)C1=C(C)N(Cc2ccco2)C(=O)/C1=C\c1cc(C)n(-c2ccccc2F)c1C	MITF inh 72.2
FC(F)(F)c1cc(-c2ccc(Cl)cc2)nc(Oc2ccccc2)n1	none
Fc1cccc2c1NC(c1ccc(Br)cc1)C1CC=CC21 (stereo unspecified)	none
O=C(c1ccco1)N1CCN(c2nccn3c(-c4ccccc4CO)cnc23)CC1	none
COC(=O)c1c(-c2ccccc2Cl)csc1NC(=O)/C=C/C(=O)O	TEAD-YAP inh 42
CCOC(=O)c1cnn(-c2nc3ccccc3s2)c1N	none
Cc1ccc(C)c(N2CCN(C(=O)c3ccc(S(=O)(=O)c4ccccc4Cl)c([N+](=O)[O-])c3)CC2)c1	none
CCOC(=O)c1cccc2c1NC(c1ccc(C(=O)O)cc1)C1CC=CC21 (stereo unspecified)	MITF inh 82.9
CCN(CCO)c1ccc(NC(=S)Nc2ccccc2F)cc1	TEAD-YAP inh 66
FC(F)(F)c1cccc(CNc2nc(Nc3cccnc3)nc3c2ncn3-c2ccsc2)c1	TEAD-YAP inh 56
O=c1c2ccccc2nc(/C=C/c2ccc([N+](=O)[O-])cc2)n1-c1cccc(C(F)(F)F)c1	none
CC1CCN(C2=NC(=O)/C(=C/c3ccccc3F)S2)CC1	TEAD-YAP inh 54.2
CCOc1ccc(-c2noc(-c3cccs3)n2)cc1OC	none
COc1cc(CNc2ccc3c(c2)CCN3C(C)=O)cc(OC)c1OC	TEAD-YAP inh 67
CCN(CC)C(=O)c1ccc(S(=O)(=O)c2ccc(Br)cc2)c([N+](=O)[O-])c1	TEAD-YAP inh 49
